The record followed here is PubChem BioAssay.

Assay [1] deals with Human papillomavirus type 1a protein E7 (residues 44-93). Nature of the assay: small molecules binding HPV E7 44-93 – biochemical, small-molecule microarray, residues 44-93, 635 nm fluorescence, primary screen (AID 1108).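 Further: E7 fragment applied at 1 µg/mL in TBST for 1 h at 4 C; score combines spot fluorescence with its signal to noise ratio.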 The settings on record: fluorescence 635 nm, higher = more signal.
Assay [2] can be described thus: hepatitis C replication reporter changes, two-sided – Huh7 cells, luciferase reporter, HCV replication inhibitor project, primary screen (AID 1109).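 Further: huh7 hepatoma cells harbouring a luciferase neomycin HCV replicon reporter; luciferase luminescence as measure of HCV replicon replication; test concentration not given here.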 The settings on record: Huh7 HCV replicon luciferase reporter, 48 h; higher = more signal. In general terms: In a reporter assay the amount or activity of a reporter protein is the signal.
The target of assay [3] is Left-right determination factor 2 (Homo sapiens) (UniProt O00292). Description: small molecules binding LEFTY2 protein – biochemical, small-molecule microarray, 635 nm fluorescence scan, primary screen (AID 1110). The settings on record: higher = more signal.
Left-right determination factor 2 (Homo sapiens), sequence (O00292 whole entry, looked up): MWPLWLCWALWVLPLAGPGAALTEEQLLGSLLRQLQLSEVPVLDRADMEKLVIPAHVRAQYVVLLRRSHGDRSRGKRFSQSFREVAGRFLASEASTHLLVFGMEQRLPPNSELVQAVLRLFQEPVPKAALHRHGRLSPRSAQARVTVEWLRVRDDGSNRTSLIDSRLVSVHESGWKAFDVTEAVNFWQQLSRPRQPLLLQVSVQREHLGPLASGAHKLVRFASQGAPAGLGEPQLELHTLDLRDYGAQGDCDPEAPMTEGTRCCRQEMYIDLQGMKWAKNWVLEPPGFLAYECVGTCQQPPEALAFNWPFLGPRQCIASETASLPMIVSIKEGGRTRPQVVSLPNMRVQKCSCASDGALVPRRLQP
For assay [4], the target named is Calmodulin-1 (Homo sapiens) (UniProt P0DP23). Nature of the assay: small molecules binding calmodulin-1 with EGTA – biochemical, small-molecule microarray, Cy5-labelled CALM1, profiling panel (AID 1111).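 Further: labelled calmodulin applied in Tris saline Tween buffer holding calcium plus EGTA and DTT.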 The settings on record: Cy5-CALM1 binding fluorescence, higher = more signal.
Assay [5] has the same target. Description: small molecules binding Ca-loaded calmodulin-1 – biochemical, small-molecule microarray, Cy5-labelled CALM1, plus calcium, artefact control for SMM control-protein annotation, profiling panel (AID 1112).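 Further: score merges spot fluorescence with signal to noise from triplicate slides.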 The conditions noted are these: Cy5-CALM1 binding fluorescence, higher = more signal.
Assay [6] is described as follows: probe aWnt5a binding to arrayed compounds – biochemical, biotinylated probe, 635/667 nm fluorescence, primary screen (AID 1113).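 Further: score merges 667 nm fluorescence intensity with signal-to-noise per printed feature.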 The conditions noted are these: small-molecule microarray, higher = more signal.
Assay [7] in a line: probe aShh binding to arrayed compounds – biochemical, biotinylated probe, 635/667 nm fluorescence, primary screen (AID 1114).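 Further: probe is biotin-labelled aShh protein from a stem cell growth factor screen; measures binding of labelled protein to compounds printed on the slide; score merges feature fluorescence at 667 nm with signal-to-noise.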 The conditions noted are these: small-molecule microarray, higher = more signal.
Assay [8] in a line: probe aNog binding to arrayed compounds – biochemical, biotinylated probe, 635/667 nm fluorescence, primary screen (AID 1115).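 Further: probe is biotinylated aNog protein used at 0.15 µg/mL for 1 h at 4 C; z-score combines 667 nm fluorescence of each spot with its signal to noise.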 The settings on record: small-molecule microarray, higher = more signal.
Assay [9] has as its target Torsin-1A-interacting protein 1 (Homo sapiens) (UniProt Q5JTV8). Nature of the assay: compound microarray binding of lysate hLAP1 – cell lysate, small-molecule microarray, COS7 lysate, 635/667 nm fluorescence, primary screen (AID 1116). The conditions noted are these: 635 nm fluorescence, higher = more signal.
Assay [10] concerns the target Alpha-bungarotoxin (Bungarus multicinctus) (UniProt P60615). Nature of the assay: compounds binding labelled alpha-BTX control protein – biochemical, small-molecule microarray, Alexa647 label, 635/667 nm fluorescence, artefact control for SMM control protein annotation, profiling panel (AID 1117). The settings on record: alpha-BTX-A647 binding fluorescence, higher = more signal.

Assay [11] deals with Albumin (Bos taurus) (UniProt P02769). Nature of the assay: compounds binding labelled BSA control protein – biochemical, small-molecule microarray, Alexa647 label, 635/667 nm fluorescence, artefact control for SMM control protein annotation, profiling panel (AID 1118).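 Further: score merges 667 nm emission intensity and signal-to-noise per printed compound spot.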 The settings on record: BSA-A647 binding, fluorescence 635 nm, higher = more signal.
Albumin (Bos taurus), sequence (P02769 whole entry, looked up): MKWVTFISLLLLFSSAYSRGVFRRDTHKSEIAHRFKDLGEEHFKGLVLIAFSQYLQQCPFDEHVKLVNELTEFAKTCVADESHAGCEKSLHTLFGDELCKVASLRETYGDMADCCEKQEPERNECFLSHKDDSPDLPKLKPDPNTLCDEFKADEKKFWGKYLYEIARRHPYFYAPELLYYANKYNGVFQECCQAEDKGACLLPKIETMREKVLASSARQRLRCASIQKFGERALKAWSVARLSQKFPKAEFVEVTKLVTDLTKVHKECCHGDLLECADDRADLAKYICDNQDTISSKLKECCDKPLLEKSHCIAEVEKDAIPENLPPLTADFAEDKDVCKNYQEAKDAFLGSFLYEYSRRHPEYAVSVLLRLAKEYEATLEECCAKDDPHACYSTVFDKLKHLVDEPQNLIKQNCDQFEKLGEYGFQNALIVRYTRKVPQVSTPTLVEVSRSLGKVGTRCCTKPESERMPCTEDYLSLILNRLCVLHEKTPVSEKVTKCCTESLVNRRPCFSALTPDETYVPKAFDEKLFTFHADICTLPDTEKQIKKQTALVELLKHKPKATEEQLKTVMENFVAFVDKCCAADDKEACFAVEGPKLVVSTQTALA
A short description of assay [12]: probe aXIP binding to arrayed compounds – biochemical, NeuroSMM set, 635/667 nm fluorescence, primary screen (AID 1119).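 Further: probe is the protein aXip251-270 applied at 1 µg/mL to compound-printed slides; binding of probe to printed compounds measured as 667 nm fluorescence plus signal to noise.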 The conditions noted are these: small-molecule microarray, higher = more signal, called active from +8 up or from −8 down.
A short description of assay [13]: probe aNOTCH3 binding on compound microarray – biochemical, small-molecule microarray, 635/667 nm fluorescence, primary screen (AID 1120).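 Further: probe is a biotin-tagged antibody raised against NOTCH3 rather than NOTCH3 protein; score merges spot fluorescence near 667 nm with spot signal to noise.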 The conditions noted are these: higher = more signal.
The nature of assay [14]: probe aNOTCH2 binding on compound microarray – biochemical, small-molecule microarray, 635/667 nm fluorescence, primary screen (AID 1121).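 Further: score merges feature fluorescence read at 667 nm with its signal to noise.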 The conditions noted are these: higher = more signal.
For assay [15], the target named is Carbonic anhydrase 2 (Homo sapiens) (UniProt P00918). Nature of the assay: compounds binding carbonic anhydrase 2 – biochemical, small-molecule microarray, Alexa647-labelled CAII, profiling panel (AID 1122). The conditions noted are these: CAII-A647 binding fluorescence, higher = more signal.
Assay [16] in a line: COS7 lysate on small-molecule microarray, probe aHis, 635 nm (AID 1123).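 Further: z-score combines 667nm fluorescence intensity with signal-to-noise per printed compound spot.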 The settings on record: COS7 cell lysate, fluorescence, higher = more signal.
Assay [17] is described as follows: probe aLAP1 signal on lysate-treated microarray – cell lysate, small-molecule microarray, COS7 lysate, primary screen (AID 1124).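 Further: lysate comes from COS7 cells expressing LAP1 and is applied at 0.3 µg/mL; score merges spot fluorescence near 667 nm with signal-to-noise over triplicate slides.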 The settings on record: probe aLAP1, fluorescence, higher = more signal.
Assay [18] deals with Sam68 (KHDRBS1). Nature of the assay: compounds binding KHDRBS1 protein – biochemical, small-molecule microarray, 635 nm fluorescence, primary screen (AID 1125).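 Further: score merges 667 nm channel intensity with signal to noise over triplicate slides.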 The conditions noted are these: higher = more signal.
In assay [19] the test system is Chordin-like protein 2 (CHRDL2). Nature of the assay: compounds binding chordin-like 2 – biochemical, small-molecule microarray, 635 nm fluorescence, primary screen (AID 1126).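 Further: printed compound slides probed with Chrdl2 protein at 4 µg/mL for 1 h at 4 C; score merges 667 nm emission intensity with signal to noise over three replicate slides.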 The settings on record: fluorescence 635 nm, higher = more signal.
Assay [20] deals with Concanavalin-A (Canavalia ensiformis) (UniProt P02866). Nature of the assay: compounds binding concanavalin A lectin – biochemical, small-molecule microarray, Alexa647 label, 635 nm, artefact control for SMM control protein annotation, primary screen (AID 1127).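 Further: z combines 667 nm emission intensity with signal-to-noise across three replicate slides.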 The settings on record: ConA-A647 binding fluorescence, higher = more signal.
Concanavalin-A (Canavalia ensiformis), sequence (P02866 whole entry, looked up): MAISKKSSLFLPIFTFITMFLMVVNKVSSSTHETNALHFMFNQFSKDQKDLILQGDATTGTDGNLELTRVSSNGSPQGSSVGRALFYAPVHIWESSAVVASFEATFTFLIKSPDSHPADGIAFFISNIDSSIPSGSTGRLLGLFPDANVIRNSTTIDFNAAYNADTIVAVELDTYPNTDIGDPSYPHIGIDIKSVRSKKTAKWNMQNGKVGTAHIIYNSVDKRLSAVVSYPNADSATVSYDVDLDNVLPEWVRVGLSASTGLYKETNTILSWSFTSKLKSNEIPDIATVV

Structures are written as SMILES. Calls of active or inactive are those of the source.

Torsin-1A-interacting protein 1 (Homo sapiens), sequence (Q5JTV8 whole entry, looked up): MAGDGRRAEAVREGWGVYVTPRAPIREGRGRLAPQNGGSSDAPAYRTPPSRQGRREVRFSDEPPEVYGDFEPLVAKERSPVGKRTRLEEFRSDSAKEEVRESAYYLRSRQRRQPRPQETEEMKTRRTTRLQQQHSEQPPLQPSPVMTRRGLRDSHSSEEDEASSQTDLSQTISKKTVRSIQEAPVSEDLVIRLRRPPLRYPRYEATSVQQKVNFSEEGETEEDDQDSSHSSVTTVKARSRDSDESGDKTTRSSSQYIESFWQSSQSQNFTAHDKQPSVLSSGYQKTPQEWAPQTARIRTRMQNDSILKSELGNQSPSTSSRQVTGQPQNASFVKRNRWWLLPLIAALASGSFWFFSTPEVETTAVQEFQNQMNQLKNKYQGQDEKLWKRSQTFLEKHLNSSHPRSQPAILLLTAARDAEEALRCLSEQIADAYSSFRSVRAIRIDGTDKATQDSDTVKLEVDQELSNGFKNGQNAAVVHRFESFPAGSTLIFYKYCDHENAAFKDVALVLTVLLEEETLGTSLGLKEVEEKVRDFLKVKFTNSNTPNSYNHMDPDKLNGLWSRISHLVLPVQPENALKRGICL
Alpha-bungarotoxin (Bungarus multicinctus), sequence (P60615 whole entry, looked up): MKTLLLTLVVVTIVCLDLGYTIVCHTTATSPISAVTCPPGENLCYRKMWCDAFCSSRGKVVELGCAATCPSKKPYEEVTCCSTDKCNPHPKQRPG

On to `O=C1C=C[C@@H](O)[C@@H]2[C@@H]3C(=O)N(Cc4ccccc4)C(=O)[C@@H]3CC[C@@H]12`, for which the composite z-score in assay [1] was 0.248; in assay [3], 0.527; in assay [4] it was -0.133; in assay [5], -0.457; in assay [6], -0.0758; in assay [7] it was -0.283. In addition, the composite z-score is -0.213 in assay [8]; 0.476 in [9]; 0.332 in assay [10]; 0.22 in assay [11]; 0.21 in assay [13]; -0.132 in assay [14]. Further, the composite z-score in assay [15] is -0.0331; in assay [16], 0.556; in assay [17], -0.139; in assay [18], 0.0888; in [19], 0.482; in [20], 0.619. The z-score in [2] was determined as 0.493. The composite Z-score in [12] was -0.5 (inactive).
Consider `CC(=O)OC[C@H]1O[C@@H](ON=C(C)C)[C@H](OC(C)=O)[C@@H](OC(C)=O)[C@@H]1OC(C)=O`, for which the composite z-score in assay [1] is -2.02; in assay [3], 0.207; in assay [4], -0.862; in assay [5] it was -0.678; in [6], -0.0459; in [7], -0.13. Further, the composite z-score in assay [8] was -0.345; in [9], -0.958; in [10], -1.3; in assay [11], -0.727; in assay [13], -0.0178; in [14], -0.0272. For the same molecule, the composite z-score was -0.755 in [15]; -0.775 in assay [16]; 0.694 in assay [17]; -0.743 in assay [18]; -0.736 in [19]; -1.09 in assay [20]. The same molecule had a z-score in assay [2] of -0.563. Also, the composite Z-score in [12] is -1.02 (inactive).
On to `CCOC(=O)CCN1C(=O)[C@H]2[C@@H]3C(=CC[C@H]2C1=O)C(=O)[C@H]1O[C@H]1[C@H]3O`, for which the composite z-score in [1] was -0.636; in assay [3], -0.72; in assay [4] it was -0.719; in assay [5] it was -0.481; in assay [6], -0.222; in [7], -0.221. Further, the composite z-score is -0.358 in assay [8]; 0.447 in assay [9]; -0.473 in assay [10]; 0.375 in assay [11]; -0.313 in [13]; -0.146 in assay [14]. For the same molecule, the composite z-score was 0.534 in assay [15]; -0.774 in assay [16]; 0.0946 in assay [17]; -0.728 in [18]; -0.23 in [19]; -0.666 in assay [20]. Also, the z-score in [2] is -4.75. Also, the composite Z-score in assay [12] was -0.342 (inactive).
Turning to `CC(C)=CCCC(C)=CCON=C1C[C@@H](O)[C@@H](O)[C@@H]2[C@@H]3C(=O)N(c4cccc(Oc5ccccc5)c4)C(=O)[C@@H]3CC[C@H]12`, the composite z-score in assay [1] is 1.32; in assay [3], 0.323; in assay [4], 0.322; in assay [5] it was 0.321; in [6], -0.148; in assay [7], 0.0483. Besides, the composite z-score in [8] was -0.0129; in [9], 0.173; in assay [10], -0.0168; in assay [11] it was 0.631; in [13] it was -0.0288; in [14], -0.155. Further, the composite z-score in assay [15] turned out to be 0.376; in [16], 1.23; in assay [17] it was 0.163; in assay [18], 1.02; in assay [19], 0.492; in assay [20], 0.609. Besides, the z-score in assay [2] was determined as 0.237. The composite Z-score in assay [12] is 1.38 (inactive).
Consider `COC(=O)[C@H](C)NC(=O)CCC1CC(OC(=O)NCc2cccc3ccccc23)CC2(CCCC(COC(=O)NCCc3ccccc3OC)O2)O1` (stereo not given in full), for which the composite z-score in [1] was 1.39; in [3], 0.621; in [4], 0.75; in [5], -0.37; in assay [6], -0.15; in [7], 0.0141. The composite z-score in [8] was 0.0356; in assay [9], 0.787; in assay [10] it was 0.638; in [11], 0.707; in assay [13], 0.0893; in assay [14], -0.185. For the same molecule, the composite z-score is 0.548 in assay [15]; 1.06 in assay [16]; -0.557 in assay [17]; 1.3 in assay [18]; 0.409 in assay [19]; 0.917 in assay [20]. Further, the z-score in [2] is -0.314. For the same molecule, in assay [12], the composite Z-score was -0.18 (inactive).
`CC(CCN1CCc2nc(-c3ccccc3)c(-c3ccccc3)cc2C1)=NO[C@@H](C)c1cc(-c2c(C)cc(C)cc2C)no1`: the composite z-score in assay [1] was -0.324; in assay [3], -0.372; in assay [4], 0.445; in assay [5], -0.0323; in assay [6], -0.256; in assay [7], -0.428. The composite z-score in assay [8] is -0.0211; in [9], -0.0029; in assay [10], 1.33; in assay [11] it was 0.554; in assay [13], -0.0918; in [14], -0.164. In addition, the composite z-score in [15] is 0.0148; in [16], 0.157; in assay [17], -0.0375; in [18], -0.0575; in assay [19], -0.583; in assay [20] it was 0.613. In assay [2], the z-score is -1.47. In addition, in assay [12], the composite Z-score was 0.0956 (inactive).
